# Assay results published in PubChem BioAssay AID651699 (Sanford-Burnham Center for Chemical Genomics, 2012).
# Hit rate of the full screen: of about 360,000 compounds, about 2,100 (0.58%) were called active. Only a selection was taken, and actives are over-represented in it overall. A number with no mark means an inactive call. Cut-off read from the data, not from the text of the source: active = inhibition above about 36%; inactive = the rest.
# Biological target: NEDD8-conjugating enzyme Ubc12 (Homo sapiens) + NEDD8-activating enzyme E1 regulatory subunit (Homo sapiens) (UniProt P61081+Q13564)
# Sequence (P61081 whole entry, looked up): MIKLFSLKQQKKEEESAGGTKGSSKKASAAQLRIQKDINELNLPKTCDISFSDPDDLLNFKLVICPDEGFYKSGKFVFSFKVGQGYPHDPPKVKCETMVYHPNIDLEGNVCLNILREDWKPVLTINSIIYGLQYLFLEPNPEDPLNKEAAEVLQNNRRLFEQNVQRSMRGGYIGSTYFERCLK
# Sequence (Q13564 whole entry, looked up): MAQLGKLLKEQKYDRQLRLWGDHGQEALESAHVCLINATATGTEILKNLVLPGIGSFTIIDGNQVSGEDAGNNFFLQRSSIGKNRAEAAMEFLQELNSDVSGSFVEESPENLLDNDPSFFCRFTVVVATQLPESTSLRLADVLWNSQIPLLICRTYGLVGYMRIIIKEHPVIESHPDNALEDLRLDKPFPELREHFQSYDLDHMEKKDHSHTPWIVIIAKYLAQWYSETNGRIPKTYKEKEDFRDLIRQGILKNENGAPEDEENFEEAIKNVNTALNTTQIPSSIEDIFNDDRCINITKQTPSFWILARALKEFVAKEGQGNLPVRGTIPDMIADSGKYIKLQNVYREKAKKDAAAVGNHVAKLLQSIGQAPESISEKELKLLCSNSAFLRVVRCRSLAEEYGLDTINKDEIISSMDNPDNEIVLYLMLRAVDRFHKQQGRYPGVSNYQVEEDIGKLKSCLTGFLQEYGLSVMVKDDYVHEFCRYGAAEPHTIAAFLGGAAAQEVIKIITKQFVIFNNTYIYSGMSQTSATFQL
# Assay: NEDD8 transfer onto cullin, blockade – biochemical, TR-FRET, uHTS, NAE and Ubc12, primary screen (AID 651699)
# Conditions: TR-FRET cullin neddylation, at 25 µM, hits give high values
row,Compound,inhibition
1,Fc1ccccc1/C=N/Nc1cc(N2CCCCC2)ncn1,9.65%
2,CN(C)CC/C=C1\c2ccccc2CSc2ccccc21,6.08%
3,CC(C)CN(C(=O)COC(=O)c1ccc2ccccc2c1)c1c(N)n(Cc2ccccc2)c(=O)[nH]c1=O,3.53%
4,CC(Sc1ncnc2c1cnn2-c1ccccc1)C(=O)Nc1ccc(N2CCOCC2)cc1 (stereo not drawn),3.26%
5,O=S(=O)(Nc1ccccn1)c1cccc(S(=O)(=O)c2ccc(Cl)cc2)c1,-0.91%
6,Cc1ccc2[nH]c3c(=O)n(CC(=O)NCCc4ccc(Cl)cc4)ncc3c2c1,-2.38%
7,Cc1cc(C)c(-c2c(O)c3ccccc3n(C)c2=O)c(C)c1,43.4% (active)
8,CCOCCCNC(=O)C(NC(=O)c1ccccc1O)c1ccccc1 (stereo not drawn),46.5% (active)
9,CC(=O)c1c(Nc2ccccc2)sc(C(=O)c2ccccc2)c1C,5.82%
10,Cc1ccc(/C=C2\CCn3c2nc2cc(C(=O)O)ccc2c3=O)c(C)c1,31.9%
11,COc1ccc2[nH]c(=O)c(CNc3ccc(C)c(C)c3)cc2c1,23.5%
12,O=C(c1cc(-c2ccco2)nc2ccccc12)N(Cc1nnc(-c2ccc(Cl)cc2)o1)C1CC1,38.9% (active)
13,COc1cc2ccccc2cc1C(=O)Nc1ccncc1,42.2% (active)
14,Cc1noc(C)c1C(=O)OCC(=O)/C=C1\N(C)c2ccccc2C1(C)C,43.7% (active)
15,COc1ccc(C2CC(c3cccs3)=NN2C(=O)CSc2nnc(N)s2)cc1OC (stereo not drawn),-4.71%
16,COC(=O)C1(O)CC(C(C)C)=NN1C(=O)c1ccc(Cl)cc1 (stereo not drawn),10.8%
17,Cc1ccc(CN(Cc2cccnc2)C(=S)Nc2cccc(Cl)c2C)cc1,1.43%
18,O=C(Cn1cc(/C=N/NC(=O)c2cccc(C(F)(F)F)c2)c2ccccc21)Nc1ccc(F)cc1,44% (active)
19,COc1ccccc1N1CCN(C(=O)c2ccc(NC3=NC4CS(=O)(=O)CC4S3)cc2)CC1 (stereo not drawn),0.72%
20,CC(C)CC1(C)NC(=O)N(CC(=O)Nc2ccc3c(c2)OCCO3)C1=O (stereo not drawn),-8.52%
21,Cc1ccc(NC(=O)CC2C(=O)N(Cc3ccccc3)C(=S)N2NC(=O)c2cccc(F)c2)c(C)c1 (stereo not drawn),2.05%
22,Cc1noc(C)c1COc1ccc2ccc(=O)oc2c1,42.9% (active)
23,CN(C)c1ccc(/C=N/Nc2cc(N3CCOCC3)nc(N3CCOCC3)n2)cc1,53.4% (active)
24,N#Cc1ccccc1CN1C(=O)S/C(=C/c2cccn2-c2cccc(C(=O)O)c2)C1=O,-29.6%

row,Compound,inhibition
1,CS(=O)(=O)c1ccc2nc(NC(=O)c3ccc(Cl)nc3)sc2c1,65.7% (active)
2,C[N+](C)(C)CCNC(=O)c1cc[n+](Cc2ccccc2)c(/C=N/O)c1,-22.5%
3,COc1cccc(NC(=O)CN(C)C(=O)/C=C/c2cn(-c3ccccc3)nc2-c2cccs2)c1,60.2% (active)
4,Cc1ccc(O)c(NC(=S)NC(=O)COc2ccc(Br)cc2)c1,12.7%
5,O=C(O)C(F)(F)C(NCc1ccccc1)c1ccccc1 (stereo not drawn),-2.55%
6,Cc1ccc(NC(=O)COc2ccc(/C=N\NC(=O)c3cccnc3)cc2)cc1C,56% (active)
7,CC(C)c1ccc(/C=C/C(=O)NCCCN2CCOCC2)cc1,6.59%
8,CN(Cc1ccccc1)C(=O)CCC1CCN(C(=O)c2ccco2)CC1,6.05%
9,CC(C)Cc1nc(Cl)c(C#N)c2c1CCC2,-5.13%
10,CCOC(=O)c1cnc(SCC(=O)Nc2cccc(OC)c2)nc1N,-0.72%
11,Cc1cccc2cc3c(N)c(C(=O)N4CCCc5ccccc54)sc3nc12,-5.05%
12,Cc1nc2ccc(S(=O)(=O)NCC(=O)O)cc2s1,7.99%
13,COc1ccccc1-c1cc(NC(C)=O)c2ncc(-c3ccc(F)cc3)n2c1,38.6%
14,C[C@H](O)[C@@H]1C(=O)N2CCc3ccc(N4CCOCC4)cc3[C@@H]2C[C@@H]1N(C)C(=O)C(C)(C)C,22%
15,CSCCC(NS(=O)(=O)/C=C/c1ccccc1)C(=O)N1CCC(C)CC1 (stereo not drawn),5.25%
16,CC(C)(C)OC(=O)NNc1c2ccccc2nc2ccccc12,48% (active)
17,COc1ccc(OC)c(/C=N/NC(=O)c2ccc[n+](CC(=O)c3ccccc3)c2)c1,-1.66%
18,CC(=O)Oc1c(C(=O)c2nnc(C)o2)c(=O)n(Cc2ccccc2)c2ccccc12,40% (active)
19,CCN(CC)C(=O)C1=C(C)N(Cc2ccc(C(C)(C)C)cc2)C(=O)C(CC(=O)NCc2cccc3ccccc23)C1 (stereo not drawn),-9.92%
20,CC(C)Cn1cnc2c1c(=O)n(CC(=O)NN)c(=O)n2Cc1ccccc1,3.73%
21,CCOc1ccc2[nH]c(=O)c(CN(Cc3nnnn3CCc3ccccc3)CC3CCCO3)cc2c1 (stereo not drawn),44% (active)
22,NC(=O)Cn1c(=O)oc2ccccc21,4.87%
23,Cc1ccc2cc(C#N)c(NCCNC(=S)NCCCN3CCOCC3)nc2c1,50.7% (active)
24,Cc1ccc(C(CNC(=O)Nc2cccc(C)c2)N2CCN(C)CC2)cc1 (stereo not drawn),-3.56%

row,Compound,inhibition
1,O=[N+]([O-])c1ccc2c(c1)C(O)n1nc(-c3ccccc3)nc1S2 (stereo not drawn),-7.67%
2,CC(OC(=O)/C=C/c1ccccc1)C(=O)Nc1ccc(C(N)=O)cc1 (stereo not drawn),9.24%
3,CN(C)c1ccnc2sc(C(=O)c3ccccc3)c(N)c12,42.8% (active)
4,CCN1CCCC1CNC(=O)Cn1cnc2ccc(S(=O)(=O)N3CCC(C)CC3)cc2c1=O (stereo not drawn),-2.38%
5,C=CCC(CC=C)(C(N)=O)c1ccccc1,-5.36%
6,O=C(NC(Cc1c[nH]c2ccccc12)C(=O)N/N=C/c1ccc(Br)cc1)c1cccs1 (stereo not drawn),-5.72%
7,CCOc1ccc(NC(=O)c2ccc(CSc3nnnn3C)cc2)cc1,1.1%
8,COc1cccc(NC(=O)CN(C)C(=O)c2cc(Cl)nc3ccccc23)c1,-0.49%
9,COc1ccc2c(c1)C(C)=CC(C)(C)N2C(=O)CNCc1ccc2c(c1)OCO2,-2.09%
10,O=C(OCc1ccccc1)N1CCC2CC1c1cc(N3CCN(S(=O)(=O)c4cc(Cl)cc(Cl)c4)CC3)ccc12 (stereo not drawn),19.3%
11,COc1cccc(/C=C/C(=O)OCC(=O)N2CCN(c3ccccc3)CC2)c1,31.1%
12,CC(=O)/C(=N\Nc1ccc(Cl)cc1Cl)Sc1cccc2cccnc12,-3.61%
13,COc1ccc(C(=O)COC(=O)c2c(C)noc2C)cc1Cl,-4.13%
14,CCCCCCC(=O)Nc1nc(C)c(-c2csc(Nc3cccc(OC)c3)n2)s1,-13.8%
15,CCOc1cc(C2C(C(=O)OC)=CN(C3CCCC3)C=C2C(=O)OC)cc(Br)c1O,-306%
16,O=C(CNC(=O)c1ccccc1Br)NNC(=O)c1cccs1,7.39%
17,COc1ccc(Br)cc1/C=N/Nc1ccc(S(=O)(=O)Nc2ccccc2C(=O)O)cc1[N+](=O)[O-],-8.62%
18,CCN(CCNC(=O)C1=C(C)C(=O)OC12CCC(C)CC2)c1ccccc1 (stereo not drawn),0.38%
19,CCCCCN(C(=O)NC(=O)Nc1ccccc1C)S(C)(=O)=O,-3.04%
20,CCC(C)(C(=O)NC1CCCC1)N(C(=O)CNC(C)=O)c1ccc(C)cc1 (stereo not drawn),-5.51%
21,C=CCn1c(SCc2nnc(-c3ccccc3)o2)nnc1C(O)c1ccccc1 (stereo not drawn),5.64%
22,COCc1ccc(C(=O)N2CCc3c([nH]c4ccccc34)C2c2ccccn2)s1 (stereo not drawn),-1.93%
23,CC(=O)NNC(=O)c1csc(Cc2c(Cl)sc3ccc(Cl)cc23)n1,45.8% (active)
24,Cc1ccc(S(=O)(=O)NCCc2nnc3ccc(SCc4cccnc4)nn23)cc1,-3.01%

row,Compound,inhibition
1,CCOc1cc(C(=O)Nc2c(C)ccc3nsnc23)cc(OCC)c1OCC,41.7% (active)
2,Oc1cccc(C2c3[nH]c4ccccc4c3CCN2Cc2cnn(-c3ccccc3)c2)c1 (stereo not drawn),25.4%
3,CCN(C[C@H]1N[C@@](CC)(C(=O)OC)[C@H]2C(=O)N(Cc3ccccc3)C(=O)[C@@H]12)S(=O)(=O)c1ccc(C(F)(F)F)cc1,2.27%
4,CCOc1ccc(C2c3[nH]c4ccccc4c3CCN2Cc2cn(CC)nc2C)cc1 (stereo not drawn),22.4%
5,COc1ccc(C(=O)NC(C)c2nccs2)cc1OC1CCN(C(C)C)CC1 (stereo not drawn),-0.68%
6,CCOc1ccc(/C=N/NC(=O)C(C)Sc2ccccn2)cc1OCC (stereo not drawn),-5.74%
7,CCC(C)(C)n1nnnc1C(c1cccs1)N1CCN(c2nc3ccccc3s2)CC1 (stereo not drawn),5%
8,Cc1ccc(C)c(NC(=O)COC(=O)CSc2ccccc2)c1,4.31%
9,O=C(CCl)NNc1cccc(Cl)n1,3.4%
10,COc1ccc2c(c1OC)C(=O)N(c1ncn[nH]1)C2,39.8% (active)
11,COc1ccc(Cl)cc1NC(=O)CN(C)C(=O)c1cn(-c2ccccc2)nc1-c1cccs1,-140%
12,Cc1noc(C)c1COc1cccc(C(=O)Nc2cccnc2)c1,-1.48%
13,COC(=O)c1ccc2nc(-c3ccc(OC)c(OC)c3)c(Cc3ccccc3)n2c1,41.4% (active)
14,COc1ccc(-n2nc(C(=O)NCC(=O)N3CCN(c4ccccc4OC)CC3)c3ccccc3c2=O)c(OC)c1,6.66%
15,O=C1c2cccc3cccc(c23)N1CN1CCN(c2ccccn2)CC1,38.1% (active)
16,CCCCc1cc2c(s1)CCCC/C2=N/O,-11.4%
17,CC(C)c1ccc(CC(=O)N2CCC2(C)C(=O)NS(=O)(=O)c2ccc(C(C)(C)C)cc2)cc1 (stereo not drawn),-0.27%
18,O=C(c1ccc(Cl)s1)N(Cc1nnc(-c2ccccc2Cl)o1)C1CC1,12.9%
19,O=C(Nc1c(-c2ccccc2)nc2c(Br)cc(Br)cn12)c1ccco1,-168%
20,CCOC(=O)c1cn(CC)c2cc(F)c(F)cc2c1=O,6.4%
21,CC1CCN(C(=O)CN(c2ccc(Oc3ccccc3)cc2)S(C)(=O)=O)CC1,0.77%
